Data taken from PubChem BioAssay (NCI).
About 83,000 compounds went through this panel and 20% of them were active in at least one assay; those are over-represented in the sample as a whole.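 Treatment: one concentration, 48 hours, 96-well format. Scoring: percent growth, with anything below 10 considered active.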 Activity calls are given as the source filed them.

Key:
Test in all cases: NCI-60 one-dose screen, 48 h (100 = growth as untreated, 0 = no growth, -100 = all killed)
Details in all cases: 10 µM unless noted
DU-145 prostate = system: DU-145 prostate
K-562 leukemia = system: K-562 leukemia
MALME-3M melanoma = system: MALME-3M melanoma
MDA-MB-231 breast = system: MDA-MB-231 breast
RXF 393 renal = system: RXF 393 renal
SF-268 CNS = system: SF-268 CNS
SF-539 CNS = system: SF-539 CNS
UACC-257 melanoma = system: UACC-257 melanoma
M14 melanoma = system: M14 melanoma
SF-295 CNS = system: SF-295 CNS

Measured: growth

C(=C\c1ccccc1)/CN1CCN(C(c2ccccc2)c2ccccc2)CC1
inactive: DU-145 prostate 109% | K-562 leukemia 79.2% | MALME-3M melanoma 106% | MDA-MB-231 breast 91.5% | RXF 393 renal 81% | SF-268 CNS 98.5% | SF-539 CNS 90.7% | UACC-257 melanoma 92.1% | M14 melanoma 99.1%

CCCOC(=O)c1ccc2c(c1)[N+](=O)C(C(=O)c1ccccc1)=C(C(F)(F)F)[N+]2=O
active: DU-145 prostate -97.2% | K-562 leukemia -74% | MALME-3M melanoma -73.7% | MDA-MB-231 breast -90.4% | RXF 393 renal -93.2% | SF-268 CNS -81.4% | SF-539 CNS -95% | UACC-257 melanoma -94.2% | M14 melanoma -70.3%

Cc1nn2c(-c3nc4ccc(Cl)cc4[nH]3)c(-c3ccc(F)cc3)nc2s1
inactive: DU-145 prostate 104% | K-562 leukemia 88.6% | MALME-3M melanoma 128% | MDA-MB-231 breast 116% | RXF 393 renal 96.6% | SF-268 CNS 101% | SF-539 CNS 97.1% | UACC-257 melanoma 92.9% | M14 melanoma 95.4%

CNc1ccc(Br)cc1-c1n[nH]c(=O)[nH]c1=O
inactive: DU-145 prostate 122% | K-562 leukemia 103% | MALME-3M melanoma 110% | MDA-MB-231 breast 94.2% | SF-268 CNS 111% | SF-295 CNS 79.6% | SF-539 CNS 103% | M14 melanoma 100%

CC(=O)Nc1ccc(Sc2ccc([N+](=O)[O-])o2)cc1
inactive: DU-145 prostate 34.7% | K-562 leukemia 17.6% | MDA-MB-231 breast 58.6% | SF-268 CNS 54.5% | SF-539 CNS 15.3% | M14 melanoma 12.3%
active: MALME-3M melanoma -16.5% | RXF 393 renal -57.1% | UACC-257 melanoma -43.4%

COc1ccccc1-n1c(SCc2cc(OC)c(OC)c(OC)c2)nc2ccc(Cl)cc2c1=O
inactive: DU-145 prostate 30.1% | K-562 leukemia 12.7% | MALME-3M melanoma 33% | MDA-MB-231 breast 55.7% | RXF 393 renal 61.5% | SF-268 CNS 41.6% | SF-295 CNS 31.9% | SF-539 CNS 64.6% | M14 melanoma 15.9%

COc1ccc(C2OCC(C)(C)CO2)cc1OC
inactive: DU-145 prostate 107% | K-562 leukemia 101% | MALME-3M melanoma 107% | MDA-MB-231 breast 103% | RXF 393 renal 88% | SF-268 CNS 101% | SF-539 CNS 104% | UACC-257 melanoma 87.5% | M14 melanoma 113%

FC(F)(F)c1cc(CNc2ncc(Br)c(Cl)n2)cc(C(F)(F)F)c1
inactive: DU-145 prostate 107% | K-562 leukemia 89.1% | MALME-3M melanoma 75.8% | MDA-MB-231 breast 121% | RXF 393 renal 86% | SF-268 CNS 102% | SF-539 CNS 97% | UACC-257 melanoma 96.4% | M14 melanoma 98.1%

O=C(NCc1ccco1)C1CCN(S(=O)(=O)c2ccc(Cl)cc2)CC1
active: DU-145 prostate -18.5%
inactive: K-562 leukemia 13.9% | MALME-3M melanoma 54.6% | MDA-MB-231 breast 68.9% | RXF 393 renal 85.1% | SF-268 CNS 37.1% | SF-539 CNS 80.9% | UACC-257 melanoma 86.5% | M14 melanoma 72.4%

CC(C)(C)[Si](C)(C)OC1[C@@H](O[Si](C)(C)C(C)(C)C)[C@@H](CNC(=O)NC(=O)C(F)(F)F)O[C@H]1n1cnc2c(NC(=O)Nc3ccccc3)ncnc21 (stereo partly drawn)
inactive: MALME-3M melanoma 74.8% | MDA-MB-231 breast 82.7% | RXF 393 renal 104% | SF-295 CNS 69.5% | SF-539 CNS 92.5% | M14 melanoma 71.6%
active: DU-145 prostate -81.2% | K-562 leukemia -40.8% | SF-268 CNS -29%

CN1CCc2c(c3ccccc3c3ccccc23)C1
inactive: DU-145 prostate 45.7% | K-562 leukemia 27.1% | MALME-3M melanoma 53.4% | MDA-MB-231 breast 59.6% | SF-268 CNS 39.1% | SF-295 CNS 45.1% | SF-539 CNS 50.8% | UACC-257 melanoma 37.6% | M14 melanoma 56.2%

CCOC(=O)C1=C(C)N2C(=NC3=C(CCCC/C3=C\c3cc(OC)c(OC)c(OC)c3)C2c2cc(OC)c(OC)c(OC)c2)S1 (stereo not drawn)
inactive: DU-145 prostate 86% | K-562 leukemia 31.2% | MALME-3M melanoma 51.8% | MDA-MB-231 breast 71.9% | SF-268 CNS 80.6% | SF-295 CNS 56.5% | SF-539 CNS 79.9% | M14 melanoma 79%

Cc1nc(NC(=O)COc2cccc(/C=C3\COc4ccccc4C3=O)c2)sc1C
inactive: DU-145 prostate 63.1% | SF-295 CNS 25.3%
active: K-562 leukemia -65.2% | MALME-3M melanoma -68.1% | MDA-MB-231 breast 0.962% | SF-268 CNS -63.3% | SF-539 CNS -63.9% | UACC-257 melanoma -49% | M14 melanoma -79.4%

COc1ccc(-n2c(SCc3cc(OC)c(OC)c(OC)c3)nc3ccc(C)cc3c2=O)c(OC)c1
inactive: K-562 leukemia 14.4% | MALME-3M melanoma 25.5% | MDA-MB-231 breast 44.8% | RXF 393 renal 19.6% | SF-268 CNS 44.1% | SF-539 CNS 20% | M14 melanoma 11.2%
active: DU-145 prostate 4.58% | SF-295 CNS 6.35%

N#Cc1ccc(C(F)(F)F)nc1N1CCC(C(=O)Nc2ccc(Cl)cc2)CC1
inactive: DU-145 prostate 86.6% | K-562 leukemia 49.3% | MALME-3M melanoma 94.2% | MDA-MB-231 breast 95.7% | SF-268 CNS 89% | SF-295 CNS 65.5% | SF-539 CNS 100% | M14 melanoma 75.2%

CCOC(=O)C(CC(c1ccccc1)N1CCCCC1)[N+](=O)[O-] (stereo not drawn)
inactive: DU-145 prostate 94.4% | K-562 leukemia 69.5% | MALME-3M melanoma 62% | MDA-MB-231 breast 86.6% | RXF 393 renal 100% | SF-268 CNS 93% | UACC-257 melanoma 89% | M14 melanoma 82.5%

CC1=CN2C(=NC3=C(CCCC/C3=C\c3ccccc3)C2c2ccccc2)S1 (stereo not drawn)
inactive: DU-145 prostate 108% | K-562 leukemia 98.2% | MALME-3M melanoma 89% | MDA-MB-231 breast 103% | SF-268 CNS 96.9% | SF-295 CNS 79.1% | SF-539 CNS 92.3% | M14 melanoma 107%

COc1cccc(Nc2nc(NCCO)c3ccccc3n2)c1
inactive: DU-145 prostate 97% | K-562 leukemia 42.7% | MALME-3M melanoma 75.7% | MDA-MB-231 breast 65.3% | RXF 393 renal 70.7% | SF-268 CNS 72.5% | SF-539 CNS 81.5% | UACC-257 melanoma 95.8% | M14 melanoma 77.7%

COc1ccc(-c2nc3sc(C)nn3c2-c2nc3cc(C)c(C)cc3[nH]2)cc1
inactive: DU-145 prostate 101% | K-562 leukemia 97.2% | MALME-3M melanoma 88.3% | MDA-MB-231 breast 99.6% | RXF 393 renal 99.5% | SF-268 CNS 101% | SF-539 CNS 95% | UACC-257 melanoma 100% | M14 melanoma 103%

Cc1ccc(N=c2nc3sc4c(C)ccc(C)c4n3c(N)c2C#N)cc1
inactive: DU-145 prostate 105% | K-562 leukemia 88.6% | MALME-3M melanoma 125% | MDA-MB-231 breast 93.9% | RXF 393 renal 124% | SF-268 CNS 92.6% | SF-295 CNS 91.1% | SF-539 CNS 99.1% | M14 melanoma 102%

CC(C)(C)[Si](C)(C)OC1[C@@H](CNC(=O)NC(=O)CCl)O[C@@H](n2cnc3c(N)ncnc32)[C@H]1O[Si](C)(C)C(C)(C)C (stereo partly drawn)
active: K-562 leukemia -33.9% | MALME-3M melanoma -67.3% | MDA-MB-231 breast -76.8% | RXF 393 renal -13.3% | SF-268 CNS -76.6% | SF-295 CNS -57.4%
inactive: DU-145 prostate 23% | SF-539 CNS 15% | M14 melanoma 23.3%

Nc1c(Br)cc(Br)cc1-c1n[nH]c(=O)[nH]c1=O
inactive: DU-145 prostate 114% | K-562 leukemia 102% | MALME-3M melanoma 98.4% | MDA-MB-231 breast 87.4% | RXF 393 renal 103% | SF-268 CNS 104% | SF-295 CNS 98% | SF-539 CNS 92.5% | M14 melanoma 101%

Nc1ccccc1-c1n[nH]c(=O)[nH]c1=O
inactive: DU-145 prostate 121% | K-562 leukemia 107% | MALME-3M melanoma 106% | MDA-MB-231 breast 113% | SF-268 CNS 114% | SF-295 CNS 79% | SF-539 CNS 101% | M14 melanoma 99%

O=c1[nH]c(-c2ccncc2)nc2sc3c(c12)CCCCCC3
inactive: DU-145 prostate 77.5% | K-562 leukemia 88.1% | MALME-3M melanoma 64% | MDA-MB-231 breast 62.1% | SF-268 CNS 83.5% | SF-295 CNS 53.2% | SF-539 CNS 82.6% | M14 melanoma 85.3%
active: RXF 393 renal -1.71%

FC(F)(F)c1ccc2c(c1)n1cnnc1c1nncn21
inactive: DU-145 prostate 118% | K-562 leukemia 100% | MALME-3M melanoma 106% | MDA-MB-231 breast 104% | RXF 393 renal 104% | SF-268 CNS 117% | SF-295 CNS 89.2% | SF-539 CNS 114% | M14 melanoma 114%

Cc1ccc2nc(NC(=O)CSC(=S)N3CCN(C)CC3)sc2c1
inactive: DU-145 prostate 122% | K-562 leukemia 106% | MALME-3M melanoma 108% | MDA-MB-231 breast 110% | RXF 393 renal 105% | SF-268 CNS 112% | SF-539 CNS 100% | UACC-257 melanoma 89.8% | M14 melanoma 107%

COC(=O)[C@@H]1CCCN1C(=O)[C@@H]1CCCN1C(=O)[C@@H](Cc1c[nH]c2ccccc12)NC(=S)Nc1cc(C(F)(F)F)cc(C(F)(F)F)c1
inactive: DU-145 prostate 80.5% | K-562 leukemia 15.4% | MALME-3M melanoma 60.4% | MDA-MB-231 breast 53.2% | RXF 393 renal 47.5% | SF-268 CNS 58% | SF-539 CNS 89.4% | UACC-257 melanoma 72.3% | M14 melanoma 61.1%

CC(=O)Nc1ccccc1-c1n[nH]c(=O)[nH]c1=O
inactive: DU-145 prostate 107% | K-562 leukemia 107% | MALME-3M melanoma 89.6% | MDA-MB-231 breast 104% | RXF 393 renal 96.6% | SF-268 CNS 105% | SF-295 CNS 98.1% | SF-539 CNS 91.3% | M14 melanoma 92%

NC(=O)c1cc(I)ccc1NC(=O)COc1ccccc1
active: K-562 leukemia 8.23% | RXF 393 renal 8.03% | SF-539 CNS -33.6% | M14 melanoma 0.806%
inactive: DU-145 prostate 25% | MDA-MB-231 breast 27.6% | SF-268 CNS 46.4% | SF-295 CNS 12.6% | UACC-257 melanoma 61.4%

Cc1ccc(S(=O)(=O)N(c2ccc(Cl)cc2)c2ccc(Br)cc2C(=O)O)cc1
inactive: DU-145 prostate 117% | K-562 leukemia 107% | MDA-MB-231 breast 119% | RXF 393 renal 100% | SF-268 CNS 111% | SF-295 CNS 112% | SF-539 CNS 102% | UACC-257 melanoma 101% | M14 melanoma 117%

NC(=S)N/N=C1\c2ccccc2-c2c(F)c(F)c(F)c(F)c21
active: K-562 leukemia 9.46%
inactive: DU-145 prostate 81.7% | MALME-3M melanoma 73.6% | RXF 393 renal 123% | SF-268 CNS 85.3% | SF-295 CNS 99.5% | SF-539 CNS 96.1% | UACC-257 melanoma 23.1% | M14 melanoma 70.2%
